# Assay results reported in PubChem BioAssay AID2221 (Broad Institute, 2009).
# Out of some 290,000 compounds screened, about 2,200 (0.76%) were called active. Rule as the data show it: active = inhibition above about 30%; inconclusive = no clear call, values can overlap the other calls; inactive = below that. The list comes from a sample in which actives are over-represented; it also holds similar structures and randomly drawn compounds.
# Target: Protein RecA (Mycobacterium tuberculosis (strain ATCC 25618 / H37Rv)) (UniProt P9WHJ3)
# Assay: Mtb RecA intein splicing inhibitors, primary screen, biochemical, fluorescence, HTS (AID 2221);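 also: 0% = vehicle wells and 100% = reference inhibitor control wells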
# Settings: cell-free RecA intein splicing, stronger effect = higher value, concentration not given here
# Sequence of Protein RecA (Mycobacterium tuberculosis (strain ATCC 25618 / H37Rv)) (P9WHJ3 whole entry, looked up): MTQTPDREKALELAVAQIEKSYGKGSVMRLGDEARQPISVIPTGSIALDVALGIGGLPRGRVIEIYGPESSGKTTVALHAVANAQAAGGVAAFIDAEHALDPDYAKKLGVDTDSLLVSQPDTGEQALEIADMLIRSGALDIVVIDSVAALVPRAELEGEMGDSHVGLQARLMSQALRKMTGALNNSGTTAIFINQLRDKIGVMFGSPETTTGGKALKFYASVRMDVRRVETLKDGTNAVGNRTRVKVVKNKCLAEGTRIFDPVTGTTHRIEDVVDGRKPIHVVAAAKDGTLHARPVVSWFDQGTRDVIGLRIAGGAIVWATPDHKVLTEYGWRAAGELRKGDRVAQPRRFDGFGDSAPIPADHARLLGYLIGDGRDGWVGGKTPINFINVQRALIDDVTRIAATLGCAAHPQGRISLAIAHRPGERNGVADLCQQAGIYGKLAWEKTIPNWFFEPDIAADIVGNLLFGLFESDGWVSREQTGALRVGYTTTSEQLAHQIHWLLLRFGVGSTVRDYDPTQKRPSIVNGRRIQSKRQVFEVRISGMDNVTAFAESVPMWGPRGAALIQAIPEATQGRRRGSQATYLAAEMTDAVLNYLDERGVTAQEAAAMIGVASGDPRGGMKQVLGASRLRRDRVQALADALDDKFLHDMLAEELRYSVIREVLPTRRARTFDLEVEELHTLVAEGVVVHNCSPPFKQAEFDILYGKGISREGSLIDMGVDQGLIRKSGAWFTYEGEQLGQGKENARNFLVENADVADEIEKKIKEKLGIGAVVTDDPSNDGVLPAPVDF
row,SMILES,inhibition
1,CCOC(=O)c1c(C)[nH]c(C)c1S(=O)(=O)N(C)CC(=O)Nc1ccccc1C,-2.47% (inactive)
2,COc1ccc(CNC(=O)CN(c2ccc(OC)c(Cl)c2)S(=O)(=O)c2ccc(C)cc2)cc1,-0.316% (inactive)
3,CCOC(=O)c1nc(Nc2ccc(C(=O)OC)cc2)c2ccccc2n1,-6.39% (inactive)
4,N#Cc1ccc(C2N=C(c3ccccc3)NO2)cc1 (stereo not drawn),-0.394% (inactive)
5,COc1ccc(-c2csc(Nc3ccc(O)cc3)n2)cc1,33.3% (active)
6,COc1ccc(-n2nnnc2CNC(=O)c2ccc3ccccc3c2)cc1,-1.28% (inactive)
7,COC(=O)CC1=NN(c2ccccc2)C(=O)C1,76.6% (active)
8,CCN(CC)C(=O)CN(c1cccc([N+](=O)[O-])c1)S(=O)(=O)c1ccccc1,0.016% (inactive)
9,O=C(CSC1=NCCS1)Nc1nc(-c2ccccc2)cs1,37.4% (active)
10,Cc1ccc(CS(=O)(=O)c2ncc(Cl)c(C(=O)Nc3nnc(C)s3)n2)cc1,61% (active)
11,O=C1NC(c2ccc(-c3ccccc3[N+](=O)[O-])o2)C(C(=O)c2ccc(Cl)cc2)C(O)(C(F)(F)F)N1 (stereo not drawn),45% (active)
12,O=C(NCCCn1ccnc1)c1cc(Br)c(Br)s1,-6.96% (inactive)
13,O=C(c1ccc(Cl)cc1)c1cnc(Nc2ccccc2)s1,-1.16% (inactive)
14,COc1ccc(NC(=O)c2cc(-c3cc(OC)c(OC)c(OC)c3)nc3ccccc23)c(OC)c1,10.4% (inactive)
15,O=C(CCCN1C(=O)/C(=C/c2cccs2)SC1=S)Nc1ccc(O)cc1,59% (active)
16,N=C1/C(=C/c2cccn2-c2cccc([N+](=O)[O-])c2)C(=O)N=C2SC=CN12,-0.963% (inactive)
17,Cc1nn(-c2ccc([N+](=O)[O-])cc2)c(N)c1-c1ccccc1,0.233% (inactive)
18,COc1ccc(-c2cc(C(F)(F)F)nc(NCc3cccnc3)n2)cc1,-1.1% (inactive)
19,CCCCN1C(=O)/C(=C(/C#N)C(N)=O)c2ccccc21,1.79% (inactive)
20,COCc1[nH]nc2c1C(C1C=CCCC1)C(C#N)=C(N)O2 (stereo not drawn),-0.266% (inactive)

row,SMILES,inhibition
1,COc1ccc(C(=O)NC2CC(C)(C)NC(C)(C)C2)cc1OC,0.554% (inactive)
2,COc1ccccc1C(=O)NNC(=O)CCN1C(=O)/C(=C\c2ccccc2)SC1=S,1.3% (inactive)
3,Cc1ccc(CN2CCN(c3ncccn3)CC2)c(C)c1,0.612% (inactive)
4,O=C(CSc1nc2ccccc2c(=O)[nH]1)Nc1nc(-c2ccc(Br)cc2)cs1,1.49% (inactive)
5,CCCc1nnc(NC(=O)CCC(=O)NC2CC2)s1,-1.59% (inactive)
6,NC(=O)c1cc(S(=O)(=O)NCCCc2ccco2)cs1,-6.35% (inactive)
7,Cn1c(=O)c2c(-c3cccc(Br)c3)c(C#N)c(N)nc2n(C)c1=O,-11.9% (inactive)
8,O=c1oc2ccccc2cc1-c1csc(Nc2ccc(O)cc2)n1,-3.92% (inactive)
9,CC(CCn1cccn1)NC(=O)CCc1nnc(CCc2ccccc2)o1 (stereo not drawn),36.9% (active)
10,COC(=O)c1cn(C(=O)c2ccc(Cl)cc2)c2ccccc12,-1.64% (inactive)
11,CC(=O)c1cccc(NC(=O)C2COc3ccccc3O2)c1 (stereo not drawn),0.944% (inactive)
12,Cc1ccc([N+](=O)[O-])c(OCCCNCC(C)O)c1 (stereo not drawn),-0.0235% (inactive)
13,COc1ccccc1/C=N\Nc1cc(C)nc(-n2nc(C)cc2C)n1,0.767% (inactive)
14,Cc1cccc(NC(=O)c2nc[nH]c2C(=O)NCC(=O)OCc2ccccc2)c1,-3.32% (inactive)
15,CSc1ccc(S(=O)(=O)NCC(=O)OCC(=O)NC2(C#N)CCCCC2)cc1[N+](=O)[O-],1.65% (inactive)
16,CCOC(=O)c1c(-c2ccc(C)cc2)csc1/N=C(\C)C1=C(O)c2ccccc2C1=O,-0.167% (inactive)
17,CCc1cc(CNC(=O)CC2C(=O)NCCN2Cc2ccccc2C(F)(F)F)on1 (stereo not drawn),-0.415% (inactive)
18,Cc1onc(-c2c(Cl)cccc2Cl)c1C(=O)NNC(=O)c1c(-c2c(Cl)cccc2Cl)noc1C,0.133% (inactive)
19,CN(C)S(=O)(=O)c1ccc2oc(SCC(=O)Nc3ccccc3F)nc2c1,-2.69% (inactive)
20,O=[N+]([O-])c1ccc(N2CCN(c3ccc(F)cc3)CC2)cn1,0.617% (inactive)

row,SMILES,inhibition
1,Cc1[nH][nH]c(=O)c1C(c1ccc2c(c1)OCO2)c1c(C)[nH][nH]c1=O,97.8% (active)
2,CCN(CC)c1ccc2cc(C(N)=O)/c(=N\NC(=O)c3ccncc3)oc2c1,-24.7% (inactive)
3,N#Cc1c(N2CCCCC2)nc(N)c2c(N)nc(SCC(=O)O)cc12,61.1% (active)
4,COc1ccc(C(=O)NNC(=S)NC(=O)c2ccccc2)cc1,7.5% (inactive)
5,CCCCCCCCCCOC(=O)Cn1c(COc2ccc(C)cc2)[n+](C)c2ccccc21,51.7% (active)
6,O=C(CN1C(=O)CC(c2ccccc2)=Nc2ccccc21)NC1CCCCC1,-1.07% (inactive)
7,Cc1oc2cc(Br)c(O)c(Br)c2c1C(=O)c1ccccc1,12.7% (inactive)
8,Cc1cc(C)c(C)c(S(=O)(=O)N[C@@H](C)C(=O)OC(C)C(=O)NC(N)=O)c1C (stereo partly drawn),-2.04% (inactive)
9,CC(C)(C)C(=O)N1CCC[C@@]1(CO)C(=O)O,-0.553% (inactive)
10,COc1cccc(OCCCN2CCCCCC2)c1,-1.65% (inactive)
11,CC(CO)(CO)NC(=O)c1ccc(=O)[nH]n1,0.0563% (inactive)
12,COC(=O)C(C)n1cnc2c(nnn2-c2ccc(F)cc2)c1=O (stereo not drawn),-1.59% (inactive)
13,CCCOc1ccc(Cl)cc1Nc1nc(NCCO)nc(N2CCCC2)n1,-0.826% (inactive)
14,CC(=O)c1c(N2CCN(c3ccc(F)cc3)CC2)nc(=S)n(-c2ccccc2)c1C,-0.168% (inactive)
15,CCN1CCN(C(c2cccnc2)c2cc(Cl)c3cccnc3c2O)CC1 (stereo not drawn),70% (active)
16,CCN(CC)CC(=O)Nc1sc2c(c1C(=O)c1ccccc1C)CCC2,11.9% (inactive)
17,CCN1CCC2(CC1)N=C(c1ccc(F)cc1)C(=S)N2C(=O)c1ccc(C)cc1,1.27% (inactive)
18,O=C(Nc1ccccc1)c1ccc(NC(=O)c2cccs2)cc1,-3.07% (inactive)
